Reference: the supplement of paper PMC6555819

Legend:
Assay in all cases: PBM binding z-score (relative to random genomic background probes); higher = stronger binding; sequences stand for … in GC…GCGATTGACAGCGTAGAATGAAGG
[1] = tested on: PPARg:RXRa DBDmut IVT, anti-RXR (DBD mutation: RXRa K156A/R161A, NR concentration 270 nM, RXRa partner concentration 90 nM)
Summary of the method: (§1)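 Binding z-scores were set against random background probes. The data came from custom Agilent 4×180K protein-binding microarrays carrying double-stranded probes with 34-nt variable regions, incubated 1 h with ligand-free nuclear receptor dimers. Partner-specific antibodies detected binding, and scanned fluorescence was regression-normalized.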

[2] = tested on: PPARg:RXRa IVT, anti-PPARg (NR concentration 270 nM, RXRa partner concentration 90 nM)
Summary of the method: as §1

[3] = tested on: PPARg DBDmut:RXRa IVT, anti-PPARg (DBD mutation: PPARg1 K132A/R137A, NR concentration 270 nM, RXRa partner concentration 90 nM)
Summary of the method: as §1

[4] = tested on: PPARg DBDmut IVT, anti-PPARg (DBD mutation: PPARg1 K132A/R137A, NR concentration 270 nM)
Summary of the method: as §1

[5] = tested on: PPARg homodimer (NR concentration 180 nM)
Summary of the method: as §1

[6] = tested on: PXR:RXRa (NR concentration 270 nM, RXRa partner concentration 90 nM)
Summary of the method: as §1

[7] = tested on: PXR homodimer (NR concentration 270 nM)
Summary of the method: as §1

[8] = tested on: RARa:RXR (NR concentration 270 nM, RXRa partner concentration 90 nM)
Summary of the method: as §1

[9] = tested on: RARa homodimer (NR concentration 270 nM)
Summary of the method: as §1

[10] = tested on: RARb:RXRa (NR concentration 270 nM, RXRa partner concentration 90 nM)
Summary of the method: as §1

[11] = tested on: RARb homodimer (NR concentration 270 nM)
Summary of the method: as §1

[12] = tested on: RARg:RXRa (NR concentration 270 nM, RXRa partner concentration 90 nM)
Summary of the method: as §1

[13] = tested on: RARg homodimer (NR concentration 270 nM)
Summary of the method: as §1

[14] = tested on: RXRa DBDmut IVT, anti-RXR (DBD mutation: RXRa K156A/R161A, NR concentration 90 nM)
Summary of the method: as §1

[15] = tested on: RXRa homodimer (NR concentration 180 nM)
Summary of the method: as §1

[16] = tested on: THRa:RXRa (NR concentration 90 nM, RXRa partner concentration 90 nM)
Summary of the method: as §1

[17] = tested on: THRa homodimer (NR concentration 90 nM)
Summary of the method: as §1

[18] = tested on: VDR homodimer (NR concentration 270 nM)
Summary of the method: as §1

Sequence TAGCCTAGGTCATTCGGCCAGTATAGTACGCATC has a PBM binding z-score [1] of 1.85, a PBM binding z-score [2] of 2.83 and a PBM binding z-score [3] of -0.386. For the same sequence, the PBM binding z-score [4] was -0.398, the PBM binding z-score [5] was 0.361 and the PBM binding z-score [6] was 1.39. For the same sequence, the PBM binding z-score [7] was -0.455, the PBM binding z-score [8] was 2 and the PBM binding z-score [9] was -0.658. It also gave a PBM binding z-score [10] of 3.6, a PBM binding z-score [11] of 3.12 and a PBM binding z-score [12] of 3.81. For the same sequence, the PBM binding z-score [13] was 4.13, the PBM binding z-score [14] was 1.7 and the PBM binding z-score [15] was 2.52. It also gave a PBM binding z-score [16] of 2.66, a PBM binding z-score [17] of 0.61 and a PBM binding z-score [18] of 1.6.

With TAGCCTGGGTCAGATCGGGCCAGTATACGCTATA the PBM binding z-score [1] was -0.428, the PBM binding z-score [2] was 0.885 and the PBM binding z-score [3] was -0.83. The PBM binding z-score [4] was -0.762, the PBM binding z-score [5] was -0.849 and the PBM binding z-score [6] was 0.931. For the same sequence, the PBM binding z-score [7] was -0.947, the PBM binding z-score [8] was 0.69 and the PBM binding z-score [9] was -0.739. The PBM binding z-score [10] was 2.33, the PBM binding z-score [11] was 1.61 and the PBM binding z-score [12] was 2.42. The PBM binding z-score [13] was 2.86, the PBM binding z-score [14] was -1.34 and the PBM binding z-score [15] was 1.46. The PBM binding z-score [16] was 4.11, the PBM binding z-score [17] was -0.483 and the PBM binding z-score [18] was -1.02.

Sequence TCGAGTACGTTACCAATGGGGCATTCAGCTTTCT has a PBM binding z-score [1] of 0.846, a PBM binding z-score [2] of -0.201 and a PBM binding z-score [3] of -0.329. It also gave a PBM binding z-score [4] of -0.495, a PBM binding z-score [5] of -0.459 and a PBM binding z-score [6] of 0.154. For the same sequence, the PBM binding z-score [7] was -0.778, the PBM binding z-score [8] was 0.193 and the PBM binding z-score [9] was -0.477. The PBM binding z-score [10] was 0.0471, the PBM binding z-score [11] was 0.0384 and the PBM binding z-score [12] was -0.336. It also gave a PBM binding z-score [13] of -0.335, a PBM binding z-score [14] of 3.13 and a PBM binding z-score [15] of -0.358. The PBM binding z-score [16] was -0.315, the PBM binding z-score [17] was -0.201 and the PBM binding z-score [18] was 1.2.

CGGAGTAGGTTATGGGGCATTCAGGCAACGGTGA gave a PBM binding z-score [1] of 4.84, a PBM binding z-score [2] of 5.14 and a PBM binding z-score [3] of 0.983. For the same sequence, the PBM binding z-score [4] was -0.0364, the PBM binding z-score [5] was 1.28 and the PBM binding z-score [6] was 0.209. It also gave a PBM binding z-score [7] of 0.125, a PBM binding z-score [8] of 0.151 and a PBM binding z-score [9] of 0.386. It also gave a PBM binding z-score [10] of 0.965, a PBM binding z-score [11] of 1.26 and a PBM binding z-score [12] of 0.544. It also gave a PBM binding z-score [13] of 0.721, a PBM binding z-score [14] of -0.446 and a PBM binding z-score [15] of 0.668. It also gave a PBM binding z-score [16] of 0.705, a PBM binding z-score [17] of 0.801 and a PBM binding z-score [18] of 0.416.

CCTAGTAGTTGACCATAAGGGCAACCGAAGCTCG showed a PBM binding z-score [1] of -0.333, a PBM binding z-score [2] of 0.506 and a PBM binding z-score [3] of -0.485. It also gave a PBM binding z-score [4] of -0.576, a PBM binding z-score [5] of 1.26 and a PBM binding z-score [6] of 0.431. The PBM binding z-score [7] was 0.221, the PBM binding z-score [8] was 0.651 and the PBM binding z-score [9] was 0.534. For the same sequence, the PBM binding z-score [10] was 1.49, the PBM binding z-score [11] was 2.08 and the PBM binding z-score [12] was 1.13. For the same sequence, the PBM binding z-score [13] was 0.854, the PBM binding z-score [14] was -0.02 and the PBM binding z-score [15] was 0.613. It also gave a PBM binding z-score [16] of 1.81, a PBM binding z-score [17] of 1.16 and a PBM binding z-score [18] of 0.728.

For ATCTCTAGGTAAAAGTTCAGTGACTCCCGAGGAT, the PBM binding z-score [1] was 2.54, the PBM binding z-score [2] was 3.69 and the PBM binding z-score [3] was 1.46. The PBM binding z-score [4] was 1.46, the PBM binding z-score [5] was 1.59 and the PBM binding z-score [6] was 2.36. It also gave a PBM binding z-score [7] of 1.59, a PBM binding z-score [8] of 1.97 and a PBM binding z-score [9] of 0.841. The PBM binding z-score [10] was 2.39, the PBM binding z-score [11] was 2.46 and the PBM binding z-score [12] was 2.04. It also gave a PBM binding z-score [13] of 2.16, a PBM binding z-score [14] of 0.624 and a PBM binding z-score [15] of 1.75. The PBM binding z-score [16] was 1.32, the PBM binding z-score [17] was 0.142 and the PBM binding z-score [18] was 1.69.

Work on TCTTGTAGATCAGCAGGTTAAGAGAGCTGGCCAA yielded a PBM binding z-score [1] of 1.29, a PBM binding z-score [2] of 0.366 and a PBM binding z-score [3] of -0.495. It also gave a PBM binding z-score [4] of -0.454, a PBM binding z-score [5] of -0.22 and a PBM binding z-score [6] of 0.214. The PBM binding z-score [7] was -0.483, the PBM binding z-score [8] was 0.282 and the PBM binding z-score [9] was -0.593. For the same sequence, the PBM binding z-score [10] was 0.113, the PBM binding z-score [11] was -0.156 and the PBM binding z-score [12] was -0.1. The PBM binding z-score [13] was -0.407, the PBM binding z-score [14] was 0.292 and the PBM binding z-score [15] was 0.367. The PBM binding z-score [16] was -0.0987, the PBM binding z-score [17] was -0.325 and the PBM binding z-score [18] was -0.364.

With TCTGCTAGGTCAACGATGGTCTGCTAATCTGCTA the PBM binding z-score [1] was 3.96, the PBM binding z-score [2] was 3.88 and the PBM binding z-score [3] was 0.46. It also gave a PBM binding z-score [4] of 1.25, a PBM binding z-score [5] of 0.811 and a PBM binding z-score [6] of 0.995. It also gave a PBM binding z-score [7] of -0.719, a PBM binding z-score [8] of 2 and a PBM binding z-score [9] of -0.907. It also gave a PBM binding z-score [10] of 3.83, a PBM binding z-score [11] of 2.72 and a PBM binding z-score [12] of 3.69. It also gave a PBM binding z-score [13] of 4.4, a PBM binding z-score [14] of 0.993 and a PBM binding z-score [15] of 2.25. It also gave a PBM binding z-score [16] of 2.6, a PBM binding z-score [17] of 0.712 and a PBM binding z-score [18] of -0.658.
